Measurements as given in PubChem BioAssay (NCI).
The panel holds about 83,000 compounds, 20% with a hit somewhere; the sample as a whole holds those more often.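 Results are percent growth after 48 hours of single-concentration exposure. 100 means growth as in untreated cells, lower positive values show inhibition; negative values down to -100 show cell death.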 Calls of active or inactive are those of the source. Rule for the calls: active = growth percent below 10; inactive = the rest.

Columns and labels:
Assay in all cases: NCI-60 one-dose screen, 48 h (100 = growth as untreated, 0 = no growth, -100 = all killed)
Conditions in all cases: 10 µM unless noted
SK-MEL-2 melanoma = system: SK-MEL-2 melanoma
EKVX NSCLC = system: EKVX NSCLC
SN12C renal = system: SN12C renal
UO-31 renal = system: UO-31 renal
TK-10 renal = system: TK-10 renal
ACHN renal = system: ACHN renal
CAKI-1 renal = system: CAKI-1 renal
A498 renal = system: A498 renal
CCRF-CEM leukemia = system: CCRF-CEM leukemia
MOLT-4 leukemia = system: MOLT-4 leukemia

Measured: growth

Nc1n[nH]c2cc(F)c([C@@H]3Nc4c(F)cc5[nH]ncc5c4[C@H]4C5CCC(C5)[C@@H]34)cc12 (stereo not given in full)
active: CAKI-1 renal 6.94% | A498 renal -38.9%
inactive: SK-MEL-2 melanoma 43.5% | EKVX NSCLC 63.2% | SN12C renal 17.3% | UO-31 renal 36.5% | TK-10 renal 76.3% | ACHN renal 24.4% | CCRF-CEM leukemia 17.8% | MOLT-4 leukemia 14.8%

O=c1oc2ccccc2c(Cl)c1Cl
inactive: SK-MEL-2 melanoma 54.7% | EKVX NSCLC 106% | SN12C renal 17.9% | UO-31 renal 62.3% | TK-10 renal 94.3% | ACHN renal 80.7% | CAKI-1 renal 83.4% | A498 renal 112% | CCRF-CEM leukemia 18.9% | MOLT-4 leukemia 37.5%

CCCCNC(=O)Oc1ccc2c(=O)c3sc4c(=O)c5ccccc5c(=O)c4c3c(=O)c2c1
active: SK-MEL-2 melanoma -54.7% | EKVX NSCLC -77.7% | SN12C renal -86.3% | UO-31 renal -56.7% | TK-10 renal -95.2% | ACHN renal -88.9% | CAKI-1 renal -75.4% | A498 renal -98.8% | CCRF-CEM leukemia -29.4% | MOLT-4 leukemia -44.4%

COC(=O)c1ccc(CSc2nnc(-c3c(C)nc4ccc(C)cn34)o2)cc1
inactive: SK-MEL-2 melanoma 105% | EKVX NSCLC 102% | SN12C renal 99.2% | UO-31 renal 85.9% | TK-10 renal 113% | ACHN renal 98.3% | CAKI-1 renal 92.9% | A498 renal 93.5% | CCRF-CEM leukemia 106% | MOLT-4 leukemia 94.4%

Cc1c(C(=O)OC(=NC2CCCCC2)NC2CCCCC2)sc2c1c(=O)nc1c(C#N)n[nH]n12
inactive: SK-MEL-2 melanoma 93.6% | EKVX NSCLC 109% | SN12C renal 117% | UO-31 renal 79.6% | TK-10 renal 117% | ACHN renal 106% | CAKI-1 renal 101% | A498 renal 119% | CCRF-CEM leukemia 300% | MOLT-4 leukemia 99.7%

COc1cc(/C=C/C(=O)c2c(C)nc3ccccc3c2/C=C/c2ccc(C)cc2)cc(OC)c1OC
inactive: SK-MEL-2 melanoma 39.7% | EKVX NSCLC 34.7% | SN12C renal 15.2% | UO-31 renal 33.5% | TK-10 renal 54.3% | ACHN renal 13.7% | CAKI-1 renal 28.6% | A498 renal 32.6%
active: CCRF-CEM leukemia 5.31% | MOLT-4 leukemia 4.36%

c1ccc2cc3nc4cc5ccccc5cc4nc3cc2c1
inactive: SK-MEL-2 melanoma 104% | EKVX NSCLC 100% | SN12C renal 88.6% | UO-31 renal 89% | TK-10 renal 108% | ACHN renal 97.4% | CAKI-1 renal 113% | A498 renal 107% | MOLT-4 leukemia 109%
active: CCRF-CEM leukemia -24.9%

O=c1c2cc(F)ccc2sc2c(NCCN3CCCCC3)nc3ccccc3c12
inactive: SK-MEL-2 melanoma 98.7% | EKVX NSCLC 61% | SN12C renal 48.6% | UO-31 renal 27.1% | TK-10 renal 77.7% | ACHN renal 42.7% | CAKI-1 renal 38.6% | A498 renal 61.6% | CCRF-CEM leukemia 44.3% | MOLT-4 leukemia 27.5%

C[C@H]1[C@H]2[C@H]3CC[C@@H]4[C@@]5(C)C/C(=C/c6ccco6)C(=O)C(C)(C)[C@@H]5CC[C@@]4(C)[C@]3(C)CC[C@]23CO[C@]1(C)[C@@H](C(=O)/C=C\c1ccco1)C3
inactive: SK-MEL-2 melanoma 65.6% | EKVX NSCLC 107% | SN12C renal 90.4% | UO-31 renal 71.5% | TK-10 renal 103% | ACHN renal 68.4% | CAKI-1 renal 69% | A498 renal 123% | CCRF-CEM leukemia 100% | MOLT-4 leukemia 100%

COc1ccc(-c2nc(SCCC(C)C)nc(N/N=C\c3ccccc3O)c2C#N)cc1
inactive: SK-MEL-2 melanoma 103% | EKVX NSCLC 101% | SN12C renal 81.2% | UO-31 renal 86.7% | TK-10 renal 101% | ACHN renal 73.5% | CAKI-1 renal 73.9% | A498 renal 95.8% | CCRF-CEM leukemia 66.3% | MOLT-4 leukemia 90.2%

O=C(Nc1ccccc1-c1nc2ccccc2c(=O)[nH]1)c1cc2ccccc2[nH]1
inactive: SK-MEL-2 melanoma 96.4% | EKVX NSCLC 78.9% | SN12C renal 94.7% | UO-31 renal 63.6% | TK-10 renal 111% | ACHN renal 86.7% | CAKI-1 renal 81.8% | A498 renal 119% | CCRF-CEM leukemia 97.4% | MOLT-4 leukemia 95.6%

O=C1N=c2cc3c(cc2=C/C1=C/c1sc(=S)n(CCc2ccc(O)cc2)c1O)OCCO3
active: SN12C renal 5.51% | ACHN renal 6.54%
inactive: SK-MEL-2 melanoma 82.9% | EKVX NSCLC 61.3% | UO-31 renal 71.1% | TK-10 renal 90.3% | CAKI-1 renal 59.7% | A498 renal 80.2% | CCRF-CEM leukemia 40.9% | MOLT-4 leukemia 21.5%
